Sa helicase inh: S. aureus DNA helicase inhibition; purified S. aureus helicase, fluorescence unwinding assay; inhibition, % (concentration not given with the values); actives 0.05% (n = 120,000); in the data active = inhibition above about 25%, passing the limit was not always enough;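 also: 0% = mean of negative control wells and 100% = mean of positive control wells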
Sa growth 42C: inhibitors of Staphylococcus aureus growth at 42 °C. S. aureus RN4220 growth, OD600, 20 h; active compounds read low. relative growth, % (test concentration not listed). actives 0.53% (n = 170,000). AID 720641;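 active = relative growth at most 50% at the other temperature and 20+ points below 30 °C, or under 10% at both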
* = called active by the depositor; nt = no result given; ! = repeats disagree. In the library only some 0.52% were active in any assay of this set; here they are far more common.

SMILES	Sa helicase inh	Sa growth 42C
CCCCCCCCCCCCCCCC[n+]1ccccc1	nt	-0.8*
O=C(c1ccccc1)C1CN2CCC1CC2 (stereo not drawn)	10	132
CN(C)[C@@H]1C(=O)C(C(N)=O)=C(O)[C@@]2(O)C(=O)C3=C(O)c4c(O)ccc(Cl)c4[C@@](C)(O)[C@H]3C[C@@H]12	nt	-0.1*
CN(C)[C@@H]1C(=O)C(C(N)=O)=C(O)[C@@]2(O)C(=O)C3=C(O)c4c(O)cccc4[C@@](C)(O)[C@H]3[C@H](O)[C@@H]12	nt	-0.6*
C=CCOC(=O)C1=C(C)OC(N)=C(C(=O)OC)C12C(=O)Nc1ccccc12 (stereo not drawn)	7	99
COc1ccc(NC(=O)c2cn(CCC#N)nc2-c2ccc(OC)cc2)cc1	10	95
O=S(=O)(c1ccc(Cl)cc1)N1CCCCC1c1cccnc1 (stereo not drawn)	3	81
CC(=O)[O][Hg][c]1ccccc1	nt	-0.7*
CN(C)CCC(=O)c1ccccc1	1	66
O=C(Cn1c(=O)oc2cc(Cl)ccc21)N1CCC2(CC1)OCCO2	-22	89
CCOC(=O)c1c(-c2ccccc2)n(Cc2ccccc2)c2ccc(O)c(CN(C)C)c12	5	-0.9*
Cc1ccc(C(C)N2CCNCC2)cc1C (stereo not drawn)	11	104
Clc1ccc(COC(Cn2ccnc2)c2ccc(Cl)cc2Cl)c(Cl)c1 (stereo not drawn)	nt	0.0*!
O=C(O)c1ccccc1C(=O)Nc1cccc2ccccc12	8	nt
O=C(O)c1ccc(C2NCc3ccccc3-n3cccc32)cc1 (stereo not drawn)	12	116
CCCC1=C(C(=O)OCC)C2(C(=O)N1)C(C(=O)OC(C)C)=C(N)Oc1ccccc12 (stereo not drawn)	26	107
COc1ccc(C(CN(C)C)C2(O)CCCCC2)cc1 (stereo not drawn)	nt	0.0*!
Oc1cc(Cl)ccc1Oc1ccc(Cl)cc1Cl	nt	-0.7*
CC(=O)N1CCCCC1c1cccnc1.O=[N+]([O-])O.[Ag] (stereo not drawn)	6	5.0*
C[CH2][Hg][S]c1ccccc1C(=O)O	nt	-0.5*
CC1(C)CC(NC(=O)CN2CCCC2=O)CC(C)(C)N1	7	90
Clc1ccc(CON=C(Cn2ccnc2)c2ccc(Cl)cc2Cl)c(Cl)c1	nt	0.0*
COCC(C)N=C=S (stereo not drawn)	-19	95
NP(N)(=O)C12CC3CC(CC(C3)C1)C2	7	105
N#CC(C#N)=NNc1ccc(-n2ccc(C(F)(F)F)n2)cc1	-10	-0.4*
SMILES	Sa helicase inh	Sa growth 42C
CN(C)CC(C)(O)c1ccc(Cl)cc1 (stereo not drawn)	5	95
CN(C)P1(=S)OCCCO1	21	87
O=C1C=Cc2ccc3c4c(ccc1c24)C=CC3=O	48*	72
CN1CC=C(c2c[nH]c3ccccc23)CC1	-5	80
CN1C(=O)C2(c3ccccc31)C(C(=O)N1CCC3(CC1)OCCO3)CC1CCCN12 (stereo not drawn)	16	92
CC(C(=O)N1CCCc2ccccc21)N1CC=C(c2ccccc2)CC1 (stereo not drawn)	-7	93
CC[C@]12C=CCN3CCC4(c5ccc(OC)cc5N(C)[C@H]4C(O)(C(=O)OC)[C@@H]1OC(C)=O)C32 (stereo partly drawn)	-78	83
N=c1c[n+](CCc2ccccc2)[n-]o1	4	98
CCOC(=O)c1c(C)n(Cc2ccccc2)c2ccc(O)cc12	4	100
Cc1cc(C=C(C#N)C#N)c(C)n1CC(F)(F)F	1	98
Cc1ccccc1CCN	-8	95
CCOc1cc(C=C2C(=O)NC(=O)NC2=O)cc(Cl)c1O	0	112
CN=Cc1c[nH]c2ccccc12	-4	111
CC(=O)Nc1ccc(C=C(C#N)C#N)cc1	nt	88
COc1cccc2c(CCN)c[nH]c12	-3	107
C1=C(c2c[nH]c3ccccc23)CCN(Cc2ccccc2)C1	7	-0.9*
CCN1CCC(NCCOC)CC1	1	109
